HSP90 inh = blocks HSP90-mediated luciferase refolding in reticulocyte lysate; Rabbit reticulocyte lysate, luciferase refolding luminescence, 3 h; inhibition, % at 5.6 µM; 0.91% of 290,000 active; AID 1789;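 active = inhibition above the screen-wide mean plus 3 SD, computed separately per campaign, cut at about 16% in these data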;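 also: 0% = DMSO wells and 100% = 60 µM geldanamycin wells; inhibitors lower the luminescence because luciferase stays unfolded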
SENP8 block-1 = blocks the human protease SENP8; purified SENP8, Z-RLRGG-aminoluciferin cleavage, luminescence; 1.2% of 330,000 active; inhibition, % at 10 µM; in the data active = inhibition above about 50%
Target sequence (Q96LD8 whole entry, looked up): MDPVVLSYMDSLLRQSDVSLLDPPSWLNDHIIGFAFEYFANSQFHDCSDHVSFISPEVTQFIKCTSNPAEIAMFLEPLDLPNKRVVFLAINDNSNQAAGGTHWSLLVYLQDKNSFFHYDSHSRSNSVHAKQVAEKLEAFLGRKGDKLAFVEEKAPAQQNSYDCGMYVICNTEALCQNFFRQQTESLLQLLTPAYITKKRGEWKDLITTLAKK
SENP8 block-2 = blocks human SENP8 cleavage of Nedd8 substrate; recombinant SENP8, Nedd8 substrate fluorescence; inhibition, % at 20 µM; 0.64% of 360,000 active; AID 602440; in the data active = inhibition mostly above about 40%, no sharp cut-off; inactive = mostly below about 27%
SENP6 block = blocks the human protease SENP6 | Recombinant SENP6 catalytic domain, aminoluciferin luminescence | inhibition, % at 10 µM | 1.8% of 330,000 active | Q9GZR1;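 active = inhibition above about 50% at the single tested dose, limit read from the data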;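 also: plate controls were DMSO wells with enzyme for no effect and DMSO wells lacking enzyme for full effect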
Target sequence (Q9GZR1 628-1112 limits assumed): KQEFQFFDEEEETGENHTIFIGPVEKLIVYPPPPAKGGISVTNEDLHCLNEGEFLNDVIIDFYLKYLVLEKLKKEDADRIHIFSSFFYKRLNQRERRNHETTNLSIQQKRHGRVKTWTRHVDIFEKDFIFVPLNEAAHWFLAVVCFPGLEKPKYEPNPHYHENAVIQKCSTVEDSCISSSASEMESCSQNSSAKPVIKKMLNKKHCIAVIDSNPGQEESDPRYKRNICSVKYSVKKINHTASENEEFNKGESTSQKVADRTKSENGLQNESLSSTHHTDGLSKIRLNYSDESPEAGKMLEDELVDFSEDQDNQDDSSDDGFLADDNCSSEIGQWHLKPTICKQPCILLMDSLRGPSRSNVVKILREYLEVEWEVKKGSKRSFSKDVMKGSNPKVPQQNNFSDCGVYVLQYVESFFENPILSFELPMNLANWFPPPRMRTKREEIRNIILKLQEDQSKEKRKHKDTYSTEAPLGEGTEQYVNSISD
SENP7 inh = blocks the human protease SENP7 | inhibition, % at 5 µM | 1.5% of 330,000 active | recombinant SENP7, Z-RLRGG-aminoluciferin luminescence, 40 min;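 active = inhibition above about 50% at the single test dose, limit read from the data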;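 also: plate controls were DMSO with enzyme for no effect and no enzyme buffer wells for full effect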
SENP8 conf = confirmation of human SENP8 protease inhibitors; shares compounds with SENP7 inh; Recombinant SENP8, Z-RLRGG-aminoluciferin luminescence, 60 min; inhibition, % at 12.5 µM; 40% of 6,200 active; AID 488912;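 active = mean inhibition across replicates above about 50%, limit read from the data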
SENP6 conf = confirmation of human SENP6 protease inhibitors; shares compounds with SENP7 inh; recombinant SENP6, Z-RLRGG-aminoluciferin luminescence; inhibition, % at 12.5 µM; 58% of 6,200 active; AID 488915
SENP7 confirm = confirmation of human SENP7 protease inhibitors; shares compounds with SENP7 inh; recombinant SENP7, Z-RLRGG-aminoluciferin luminescence, 40 min; inhibition, % at 12.5 µM; 69% of 6,200 active; AID 488917
Casp3 select = inhibits human caspase-3 in SENP selectivity test | purified caspase-3, Z-DEVD-aminoluciferin luminescence, 60 min | inhibition, % at 12.5 µM | 60% of 6,200 active | shares compounds with SENP7 inh;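 active = mean inhibition above about 50%, limit read from the data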;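 also: plate controls were enzyme with DMSO for no effect and wells without caspase-3 for full effect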
SENP luc ctr = luminescence interference (SENP counter-screen); AID 488919; Pre-incubated SENP8/Z-RLRGG-aminoluciferin, luciferase luminescence interference; inhibition, % at 12.5 µM; 39% of 6,200 active; shares compounds with SENP7 inh;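 active = mean inhibition above about 50% when retested at one dose, limit read from the data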;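 also: plate controls were DMSO wells with completed reaction for no effect and substrate without enzyme for full effect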
Starred values were filed as active, the others as inactive; i = inactive; x = no result given. Shown are actives, neighbours in structure and some others; about 2.8% of the full set was active somewhere.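 The calls were made as follows, unless noted: active = mean inhibition above about 50% in the one-dose retest (limit read from the data); inactive = the rest.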

SMILES | HSP90 inh | SENP8 block-1 | SENP8 block-2 | SENP6 block | SENP7 inh | SENP8 conf | SENP6 conf | SENP7 confirm | Casp3 select | SENP luc ctr
COc1ccc(C)cc1NC(=O)C1CCCN(S(=O)(=O)c2ccc3[nH]c(=O)ccc3c2)C1 (stereo not given) | 4.5 | -2.4 | -5.8 | -15.0 | 8.2 | x | x | x | x | x
c1cnc2c(-c3ccc4nccn4c3)cccc2c1 | x | x | -48.9 | x | x | x | x | x | x | x
CCCCn1c(SCC(=O)Nc2ccc3c(c2)CCC3)nc2ccccc2c1=O | -4.2 | 4.6 | 22.3 | -4.8 | -10.8 | x | x | x | x | x
O=C(COC(=O)c1ccc([N+](=O)[O-])s1)Nc1cccc(S(=O)(=O)NC2=NCCCCC2)c1 | -1.5 | 60.8* | 19.0 | 64.7* | 36.7 | 80.1* | 86.7* | 45.1 | 10.3 | 0.9
Cc1ccc(NC(=O)c2ccc(S(=O)(=O)N3CCOCC3)cc2)nc1 | 1.2 | 2.6 | 23.2 | 11.7 | 0.7 | x | x | x | x | x
COC(=O)CCCC1=CC2=CC(=O)C(C)(OC(=O)c3ccc(Cl)nc3)C(=O)C2=CO1 (stereo not given) | x | -1.5 | x | -13.5 | 3.4 | x | x | x | x | x
Cc1ccccc1N=C1Nc2ccccc2CS1 | 2.6 | 74.0* | 21.1 | 85.9* | 79.8* | 34.5 | 78.8* | 95.3* | 78.8* | 45.1
O=C(Nc1ccccc1F)c1ccc([N+](=O)[O-])s1 | 0.1 | -1.3 | 30.6 | 5.9 | 0.7 | x | x | x | x | x
c1ccc(COc2ccc(CN3CCN(c4ccccn4)CC3)cc2)cc1 | 1.2 | 31.1 | 19.9 | 53.7* | 9.3 | 58.8* | 53.2* | 71.7* | 36.3 | 66.5*
COc1nccnc1NS(=O)(=O)c1ccc(N=Cc2c(C)[nH]n(-c3ccc(Cl)cc3)c2=O)cc1 | 3.7 | -2.7 | x | 3.5 | -4.2 | x | x | x | x | x
O=C(Nc1ccccc1)c1ccc(-c2ccccc2)s1 | 2.6 | 35.1 | -19.0 | 45.3 | 83.9* | 21.9 | 43.6 | 38.9 | 67.2* | 17.4
COc1ccc(-c2cc(=O)c3ccccc3n2C)cc1 | -2.5 | -4.5 | -3.3 | -4.3 | -4.8 | x | x | x | x | x
COc1cc(SC)ccc1C(=O)Nc1ccc(C)cc1C | 0.3 | 61.4* | 8.4 | 75.2* | 70.2* | 20.3 | 25.6 | 24.5 | 38.7 | 6.1
O=C(NCCO)Nc1ccc2nsnc2c1 | 0.7 | 4.6 | -388.1 | 7.6 | 5.1 | x | x | x | x | x
COCc1cc(C)nc(SCC(=O)Nc2cc(C(F)(F)F)ccc2N2CCOCC2)c1C#N | 6.1 | 2.7 | -367.4 | 14.7 | 5.5 | x | x | x | x | x
COCc1cc(C)c(C#N)c(=S)[nH]1 | -0.3 | 1.4 | -12.4 | -13.1 | -0.3 | x | x | x | x | x
c1coc(C2=Nc3cccc4cccc(c34)N2)c1 | -0.4 | 13.6 | 35.7 | 50.0* | 5.0 | -21.5 | -5.7 | -9.1 | -7.7 | -3.2
COc1ccc(-c2cc(-c3ccc(C)cc3)n[nH]2)c(O)c1 | -1.7 | 32.8 | 7.4 | 58.0* | 37.3 | 48.7 | 42.4 | 71.6* | 13.6 | 31.7
Cn1c(SCC(=O)NCc2ccco2)nnc1-c1ccc(S(=O)(=O)N2CCOCC2)cc1 | 2.2 | -5.4 | 2.6 | -29.8 | 0.6 | x | x | x | x | x
C=CCN1C(=O)/C(=C\c2ccc(OC(=O)c3ccco3)c(OC)c2)SC1=S | -1.3 | 1.6 | 28.8 | 18.6 | 6.6 | x | x | x | x | x
O=C(NCc1ccccc1)c1ccc(C(=O)NCc2ccccc2)cc1 | x | x | 15.4 | x | x | x | x | x | x | x
COc1ccc2[nH]c(-c3ccccc3)cc2c1 | 6.3 | 86.4* | -307.0 | 91.9* | 89.6* | 12.6 | 89.3* | 99.3* | 61.2* | 27.1
C1CC1C(=NN=C(C1CC1)C1CC1)C1CC1 | x | x | 20.4 | x | x | x | x | x | x | x
Cc1ccc(OCC(O)CNC2CCCC2)cc1C (stereo not given) | -2.8 | -2.2 | 10.2 | -8.1 | 1.3 | x | x | x | x | x
COc1cc(Cn2c3ccc(NC(=O)CCc4ccc(O)cc4)cc3c(=O)n2C)ccc1F | x | x | i | x | x | x | x | x | x | x
SMILES | HSP90 inh | SENP8 block-1 | SENP8 block-2 | SENP6 block | SENP7 inh | SENP8 conf | SENP6 conf | SENP7 confirm | Casp3 select | SENP luc ctr
COC(=O)c1ccc(NC(=O)CN2CCCC2)cc1 | 1.4 | 1.1 | 12.2 | -1.0 | 9.7 | x | x | x | x | x
O=C(CCc1ccccc1)c1ccc2c(c1)OCCCO2 | -3.8 | 21.2 | 13.9 | 57.9* | 41.9 | 42.1 | 42.4 | 76.3* | 37.8 | 37.1
CSc1nc(O)c(N=Nc2ccc(F)cc2F)c(=O)[nH]1 | 14.8 | 81.3* | 16.3 | 91.1* | 87.0* | 83.2* | 86.4* | 95.7* | 93.1* | 53.3*
CN(C)C(=O)c1nc2ccccc2s1 | 0.2 | 1.2 | 13.3 | -18.0 | 14.1 | x | x | x | x | x
c1ccc(-c2cn3nc(-c4ccccc4)sc3n2)cc1 | x | 85.2* | -33.9 | -4.8 | 93.4* | -7.7 | 3.1 | 14.8 | 7.2 | -0.8
Cc1nc2ccc(NC(=O)c3ccc(Cl)nc3)cc2s1 | 5.3 | -4.7 | 2.7 | 91.7* | 1.4 | 1.5 | -5.0 | -8.6 | 7.8 | -4.6
CN(CC(=O)Nc1ccc(Cl)cc1)C(=O)c1cccc(S(=O)(=O)N(C)C)c1 | -3.5 | -9.6 | -0.1 | 3.9 | -2.8 | x | x | x | x | x
CN(C)S(=O)(=O)c1cccc(C(=O)N=C2N=C3C=CC(Cl)=CN3Cc3ccccc32)c1 | 2.5 | 68.8* | 11.1 | 91.1* | 88.8* | 11.8 | 15.4 | 41.8 | 66.9* | 20.0
O=C(Nc1ccccn1)c1csc2c1CCCC2 | -0.1 | 2.1 | 7.1 | 23.5 | -0.8 | x | x | x | x | x
O=C(Nc1nc2ccccc2s1)c1cnccn1 | 6.0 | 93.0* | 10.0 | 96.6* | 8.2 | 6.4 | 56.4* | 75.7* | 79.1* | 39.6
O=C(O)C1C2C=CC(C2)C1C(=O)Nc1ccc2c(c1)OCCO2 (stereo not given) | 2.3 | -0.9 | 13.6 | -1.7 | 3.0 | x | x | x | x | x
COc1ccc2c(c1)C(=O)c1ccccc1CO2 | 1.0 | 23.1 | -10.7 | 56.2* | -5.2 | 70.4* | 74.5* | 91.1* | 66.8* | 67.3*
O=C(Nc1cc(S(=O)(=O)N2CCOCC2)ccc1N1CCCC1)c1ccc(F)cc1 | x | -2.5 | 9.0 | -8.9 | 5.1 | x | x | x | x | x
Cc1noc(NS(=O)(=O)c2ccc(NC(=O)Nc3ccc(Cl)c(Cl)c3)cc2)c1C | -2.4 | 81.7* | 20.9 | 86.2* | 15.7 | 89.0* | 89.0* | 95.0* | 50.7* | 85.4*
COc1cc(OC)cc(-c2cc3ccc(OC)cc3cn2)c1 | x | 97.1* | -304.4 | 99.3* | 100.3* | 99.7* | 100.7* | 103.5* | 98.6* | 98.4*
O=C(O)c1ccc(Nc2nc(-c3ccccc3)cs2)cc1 | 9.9 | 49.8 | -72.0 | 84.0* | 65.2* | 72.4* | 70.4* | 89.8* | 63.3* | 80.4*

Screens: PubChem BioAssay, several laboratories
